Source: PubChem BioAssay (NCATS)
Results filed as inconclusive are left out. Activity calls are given as the source filed them. The call rests on the fitted dose curve; in most records, active means well fitted inhibition curve with a large enough effect; inconclusive means small, poorly fitted or top-dose-only effect; inactive means flat fitted curve, though single readings scatter.

Tests used:
[1] = test system: HEK293; test: Cytotoxic Profiling of Annotated Libraries Using Quantitative High-Throughput Screening (AID 1296008); settings: Five cell lines viability, CellTiter-Glo ATP luminescence, 48-72 h; max response: hits give low values; on max response: on the % scale 0 is the no-effect control and ±100 the full control effect
Method in brief: (§1)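 Cytotoxicity was measured as CellTiter-Glo ATP luminescence, read after 10 min at room temperature. Compound treatment of the cells lasted 48 or 72 hr at 37 degrees Celsius in a qHTS format.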

[2] = test system: HaCat; test: as above; settings: Five cell lines viability, CellTiter-Glo ATP luminescence, 48-72 h; max response: hits give low values
Method in brief: as §1

[3] = test system: KB-3-1; test: as above; settings: Five cell lines viability, CellTiter-Glo ATP luminescence, 48-72 h; max response: hits give low values
Method in brief: as §1

[4] = test system: NIH3T3; test: as above; settings: Five cell lines viability, CellTiter-Glo ATP luminescence, 48-72 h; max response: hits give low values
Method in brief: as §1

[5] = test system: HACAT; test: qHTS assay to identify novel small-molecules to repurpose for Merkel cell carcinoma treatment (AID 1296009); settings: MCC and control cell lines, CellTiter-Glo viability, 72 h; at 44.8 µM (top of the series) unless noted
Method in brief: (§2)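 After compound transfer in DMSO, plates were kept 72 hr at 37 degree celsius. Luminescent ATP signal from CellTiter-Glo served as viability measure, normalized against DMSO and no-cell controls.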

[6] = test system: HEK293T; test: as above; settings: MCC and control cell lines, CellTiter-Glo viability, 72 h; series mostly up to 44.8 µM
Method in brief: as §2
Further: nearly all actives have a fitted effect of over 60% in size.

CC(C)C1=CC2=CCC3[C@](C)(CCC[C@@]3(C)C(=O)O)C2CC1O (stereo not given in full)
inactive: outcome [1] | outcome [2] | outcome [3] | outcome [4] | outcome [5] | Potency [6]

CC1=CC(=O)C2C(C)(C)CCCC2(C)C12CCC1(COC(=O)C1)O2 (stereo not given)
inactive: outcome [1] | outcome [2] | max response [3] 5.32% | max response [4] -3.33% | outcome [5] | Potency [6]

O=C(O)[C@H]1CCCC[C@H]1C(=O)N1CCc2ccccc2[C@H]1CN1C(=O)c2ccccc2C1=O
inactive: outcome [1] | outcome [2] | outcome [3] | max response [4] 2.69% | outcome [5] | Potency [6]

CC(C)CC(=O)O[C@@H]1OC=C(CO[C@@H]2O[C@H](CO[C@@H]3O[C@H](CO)[C@@H](O)[C@H](O)[C@H]3O)[C@@H](O)[C@H](O)[C@H]2O)[C@H]2C[C@H](O)[C@@H](CO)[C@@H]12
inactive: outcome [1] | outcome [2] | outcome [3] | max response [4] 0.598% | outcome [5] inactive [at 17.4 µM] | Potency [6]

CC(=C/C(=O)O)/C=C/[C@]1(O)[C@@]2(C)CO[C@]1(C)C[C@H](O[C@@H]1O[C@H](CO)[C@@H](O)[C@H](O)[C@H]1O)C2
inactive: outcome [1] | outcome [2] | max response [3] 0.594% | max response [4] -8.59% | outcome [5] inactive [at 17.4 µM] | Potency [6]

COc1cccc(-c2ccc([C@@H](Oc3cc(-c4ccc(C[C@H](N)C(=O)O)cc4)nc(N)n3)C(F)(F)F)cc2)c1
inactive: outcome [1] | outcome [2] | outcome [3] | outcome [4] | outcome [5] | Potency [6]

CC(CCC1(O)OC2CC3C4CCC5CC(O[C@@H]6O[C@H](CO)[C@@H](O)[C@H](O)[C@H]6O[C@@H]6OC[C@@H](O)[C@H](O)[C@H]6O)C(O)CC5(C)C4CCC3(C)C2C1C)CO[C@@H]1O[C@H](CO)[C@@H](O)[C@H](O)[C@H]1O (stereo not given in full)
inactive: outcome [1] | outcome [2] | outcome [3] | outcome [4] | outcome [5] inactive [at 9.27 µM] | outcome [6] inactive [at 9.27 µM]

C/C=C/C1=CC2=C(CO1)C(=O)[C@](C)(O)[C@H](OC(=O)c1c(O)cc(OC)c(O)c1C)C2
inactive: outcome [1] | outcome [2] | outcome [3] | outcome [4] | outcome [5] inactive [at 17.4 µM] | Potency [6]

O=C1NC(=Nc2ccccc2F)S/C1=C\c1ccc(C(=O)O)cc1
inactive: outcome [1] | outcome [2] | outcome [3] | max response [4] -1.07% | outcome [5] | Potency [6]

CN1CC[C@@H](NC(=O)Nc2ccc(C#N)cc2)C[C@@H]1c1nc2ccccc2[nH]1
inactive: outcome [1] | outcome [2] | max response [3] -8.77% | max response [4] 4.24% | outcome [5] | Potency [6]

C=C(C(=O)O)C1CCC(C)C2CCC(=O)OC2(C)C1 (stereo not given)
inactive: outcome [1] | outcome [2] | max response [3] 6.53% | max response [4] 0.163% | outcome [5] | Potency [6]

CCOC(=O)[C@H]1O[C@@H]1C(=O)N[C@@H](CC(C)C)C(=O)NCCC(C)C
inactive: outcome [1] | outcome [2] | outcome [3] | max response [4] -2.92% | outcome [5] | Potency [6]

O=C(NCC(=O)N1CC[C@H](NC2CCC(O)(c3ccc(-c4ncccn4)cn3)CC2)C1)c1cccc(C(F)(F)F)c1 (stereo not given in full)
inactive: outcome [1] | outcome [2] | outcome [3] | max response [4] 3.11% | outcome [5] | Potency [6]

CCC1CC2C(C)=CC3CCCCC3C2(C)C2(OC(=O)C(C)(O)OC2=O)O1 (stereo not given)
inactive: outcome [1] | outcome [2] | outcome [3] | max response [4] 1.16% | outcome [5] | Potency [6]

CC1(CCC(=O)O)C(=O)C=CC23CC4CC(OC4(C)C2O)C13 (stereo not given)
inactive: outcome [1] | outcome [2] | max response [3] 2.02% | outcome [4] | outcome [5] | Potency [6]

CC1CC(O)C2(C)C(C(=O)O)=CCCC2C1(C)CCc1ccoc1 (stereo not given)
inactive: outcome [1] | outcome [2] | outcome [3] | max response [4] -2.92% | outcome [5] | Potency [6]

C/C=C(\C)C(=O)O[C@H]1[C@H](O)[C@]2(COC(C)=O)[C@H](O)C[C@]3(C)C(=CCC4[C@@]5(C)CC[C@H](O[C@@H]6O[C@H](C(=O)O)[C@@H](O[C@@H]7O[C@H](CO)[C@@H](O)[C@H](O)[C@H]7O)[C@H](O)[C@H]6O[C@@H]6O[C@H](CO)[C@@H](O)[C@H](O)[C@H]6O)[C@](C)(CO)C5CC[C@]43C)[C@@H]2CC1(C)C (stereo not given in full)
inactive: outcome [1] | outcome [2] | outcome [3] | max response [4] 2.26% | outcome [5] inactive [at 9.27 µM] | outcome [6] inactive [at 9.27 µM]

C[C@@H]1O[C@@H](OC[C@H]2O[C@@H](OCCc3ccccc3)[C@H](O)[C@@H](O)[C@@H]2O)[C@H](O)[C@H](O)[C@H]1O
inactive: outcome [1] | outcome [2] | outcome [3] | max response [4] 4.11% | outcome [5] inactive [at 17.4 µM] | Potency [6]

CC1CCC2(C(=O)OC3OC(CO)C(O)C(O)C3O)CCC3(C(=O)O)C(=CCC4C5(C)CCC(OC6OC(C)C(O)C(O)C6O)C(C)(C)C5CCC43C)C2C1C (stereo not given)
inactive: outcome [1] | outcome [2] | outcome [3] | max response [4] 4.68% | outcome [5] inactive [at 17.4 µM] | Potency [6]

C[C@@H]1O[C@@H](O[C@H]2[C@H](OC(C#N)c3ccc(O)cc3)O[C@H](CO)[C@@H](O)[C@@H]2O)[C@H](O)[C@H](O)[C@H]1O (stereo not given in full)
inactive: outcome [1] | outcome [2] | outcome [3] | outcome [4] | outcome [5] inactive [at 17.4 µM] | Potency [6]

CC(C)CNC(=O)/C=C/CCCCc1ccc2c(c1)OCO2
inactive: outcome [1] | outcome [2] | max response [3] 4.53% | max response [4] -0.808% | outcome [5] | Potency [6]

NCCOCCOCCNC(=O)Cc1ccc(Nc2nc(NCc3ccc(F)cc3)nc(NCC3CCCCC3)n2)cc1
inactive: outcome [1] | outcome [2] | outcome [3] | outcome [4] | outcome [5] | Potency [6]

COc1ccc(/C=C/C(=O)O[C@@H]2[C@@H](O)[C@H](C)O[C@@H](OC3C4C=COC(O[C@@H]5O[C@H](CO)[C@@H](O)[C@H](O)[C@H]5O)C4C4(CO)OC34)[C@@H]2O)cc1OC (stereo not given in full)
inactive: outcome [1] | outcome [2] | max response [3] -0.119% | max response [4] 0.929% | outcome [5] inactive [at 17.4 µM] | Potency [6]

CC1(C)C(=O)N2c3ccccc3[C@]3(CC(n4cnc5ccccc5c4=O)C(=O)O3)[C@H]2N1O (stereo not given in full)
inactive: outcome [1] | outcome [2] | outcome [3] | max response [4] 1.65% | outcome [5] inactive [at 17.4 µM] | Potency [6]

C[C@@H]1C[C@H](O[C@@H]2O[C@H](CO[C@@H]3OC[C@](O)(CO)[C@H]3O)[C@@H](O)[C@H](O)[C@H]2O)CC(C)(C)[C@H]1/C=C/[C@@H](C)O
inactive: outcome [1] | outcome [2] | outcome [3] | outcome [4] | outcome [5] inactive [at 17.4 µM] | Potency [6]
